# In PubChem BioAssay (NCATS):
# Records with an inconclusive call do not appear. Activity calls are given as the source filed them. Calls follow the shape of the full dose curve; tested in HEK293 reporter line.
# Assay: qHTS for Inhibitors of the Functional Ribonucleoprotein Complex (vRNP) of Lymphocytic Choriomeningitis Arenaviruses (LCMV): Viability assay - alamar blue signal for LCMV Primary Screen (AID 1347085); also: nearly all actives have a fitted effect of over 80% in size
# Details: alamar blue viability counter-screen, LCMV vRNP screen cells; series mostly up to 57.5 µM; activity change, negative = lower viability: at the top concentration
# % is scaled to controls: 0 for no effect and ±100 for the full control effect; potency is read from the fitted curve at half-maximal effect.
Structure (SMILES),"activity change, negative = lower viability",Potency
CN1CCC[C@H]1CCO[C@](C)(c1ccccc1)c1ccc(Cl)cc1,-4.44% (inactive),–
COC(=O)c1ccc(=O)c2nc3/c(=C/O)c(O)cc(=O)c3[nH]c12,-0.871% (inactive),–
COC(=O)c1cc(OC)cc(O)c1C(=O)c1c(O)cc(C)cc1O,16.6% (inactive),–
CC1(C)C=Cc2c(ccc(C(=O)/C=C/c3ccccc3)c2O)O1,14.7% (inactive),–
COc1cc(C)ccc1C(C)C,0.732% [at 115 µM] (inactive),–
C/C=C(\C)C(=O)O[C@@H]([C@H](O)c1cc2ccc(=O)oc2cc1OC)C(C)(C)O,7.03% (inactive),–
O=C1C=C(O)c2cccc(O)c2C1=O,4.79% (inactive),–
COc1cc(C(=O)OC2C[C@H]3CC[C@@H](C2)N3)ccc1O (stereo not given in full),0.96% (inactive),–
C/C=C(/C)C(=O)O[C@@H]1c2c(ccc3ccc(=O)oc23)O[C@@H]1C(C)(C)OC(C)=O,11.2% (inactive),–
CC(C)(O)c1cc2nc(-c3cnc(N)nc3)nc(N3CCOCC3)c2s1,–,769 nM (active)
CC1(C)C2CC1[C@@](C)(O)[C@H](O)C2 (stereo not given in full),10.6% (inactive),–
COC(=O)c1cc(O)c(O)c(O)c1,-7.72% (inactive),–
CCCCN,-6.79% (inactive),–
COC1=CC(=O)[C@@]2([C@@H]1O)[C@@H](Cl)C[C@]13C(OC)=C(OC)C(=O)C[C@]21CCN3C,-0.456% (inactive),–
COc1ccc2c(c1)C(=O)CC(c1ccc(OC)c(OC)c1)O2 (stereo not given),9.19% (inactive),–
COc1ccc(C(=O)OC2C[C@H]3CC[C@@H](C2)N3O)cc1OC (stereo not given in full),11% (inactive),–
CSCC[C@@H](N)C(=O)O,-7.75% (inactive),–
ON=Cc1ccnc2ccccc12,-2.22% (inactive),–
CC1=CC23C(=O)C(C=C(CO)[C@@H](O)[C@]2(O)[C@H]1O)[C@H]1[C@@H](C[C@H]3C)C1(C)C (stereo not given in full),25.9% (inactive),–
CC(=O)c1ccc(C)cc1,21.5% [at 115 µM] (inactive),–

Structure (SMILES),"activity change, negative = lower viability",Potency
CO[C@H]1[C@@H]2C=CO[C@@H](O[C@H]3O[C@@H](CO)[C@H](O)[C@@H](O)[C@@H]3O)[C@@H]2[C@@]2(CO)O[C@@H]12,5.64% (inactive),–
C/C(=C\C(=O)O)CC(=O)O,7.69% (inactive),–
CC[C@@H](O)C[C@H]1CCC[C@@]2(C[C@@H]3OC(=O)/C=C/[C@@](C)(O)[C@@H](O)[C@H](C)[C@@H](O)[C@H](OC4CCC(N(C)C)C(C)O4)[C@@H](O)[C@](C)(O)CCCCC/C=C/[C@@H]4CC(C)(C)O[C@@]4(O)C[C@H](O2)[C@H]3C)O1 (stereo not given in full),-110% (inactive),–
C/C=C(\C)C(=O)O[C@H]1CC(C)=C2C(=O)C=C(C)C2[C@@H]2OC(=O)[C@@](C)(OC(=O)C=C(C)C)C21 (stereo not given in full),-8.62% (inactive),–
CCCCC/C=C\C/C=C\C=C\[C@@H](O)C/C=C\CCCC(=O)O,16.7% [at 0.757 µM] (inactive),–
CC(=O)O[C@H]1C(=O)[C@@]2(C)C([C@H](OC(=O)c3ccccc3)[C@]3(O)C[C@H](OC(=O)[C@H](O)[C@@H](NC(=O)c4ccccc4)c4ccccc4)C(C)=C1C3(C)C)[C@]1(OC(C)=O)CO[C@@H]1C[C@H]2O (stereo not given in full),-93.1% (inactive),–
COc1cc(C(=O)O[C@@H]2CC3CC[C@]2(C)C3(C)C)ccc1O,8.68% (inactive),–
C=C[C@@]1(C)CC(=O)[C@]2(O)[C@@]3(C)[C@@H](O)CCC(C)(C)[C@@H]3[C@H](OC(C)=O)[C@H](O)[C@@]2(C)O1,-33.4% (inactive),–
CCOC(=O)[C@H](CCc1ccccc1)N[C@@H](C)C(=O)N1[C@@H](C(=O)O)C[C@H]2CCC[C@@H]21,-39.3% (inactive),–
CCCCCCCCCCCC(C)=O,20.4% [at 115 µM] (inactive),–
CC1=CCCC(C)(C)C12CCC(C)O2 (stereo not given),9.59% [at 115 µM] (inactive),–
CC(C)(O)Cn1c(NC(=O)c2ccc(-c3cn[nH]c3)s2)nc2cc(CN3CCOCC3)ccc21,–,4320 nM (active)
CS(=O)(=O)N1CCN(Cc2cc3nc(-c4cccc5[nH]ncc45)nc(N4CCOCC4)c3s2)CC1,–,1220 nM (active)
O=C1CCCCCCCCCCCCCCO1,25.4% [at 115 µM] (inactive),–
COC(=O)[C@@H]1CC2=CC(=O)CC[C@]2(C)[C@@]23O[C@@H]2C[C@@]2(C)[C@H](CC[C@@]24CCC(=O)O4)[C@@H]13,2.7% (inactive),–
C[C@@H]1C(=O)O[C@@H]2CC34[C@H]5C[C@@H](C(C)(C)C)C36[C@H](OC(=O)[C@@H]6O)OC4(C(=O)O5)[C@@]12O (stereo not given in full),0.23% (inactive),–
O=C1C=C(c2ccccc2)CO1,7.7% (inactive),–
COc1cc(C2c3cc4c(c(O)c3CC3COC(=O)C32)OCO4)cc(OC)c1O (stereo not given),-104% (inactive),–
CC[C@H]1OC(=O)[C@H](C)[C@@H](O[C@H]2C[C@@](C)(OC)[C@@H](O)[C@H](C)O2)[C@H](C)[C@@H](O[C@@H]2O[C@@H](C)C[C@H](N(C)C)[C@@H]2O)[C@](C)(O)C[C@@H](C)C(=O)[C@H](C)[C@@H](O)[C@]1(C)O,17.1% (inactive),–
C=C[C@](C)(O)CC[C@@H]1[C@@]2(C)CCCC(C)(C)[C@@H]2CC[C@@]1(C)O,3.44% [at 115 µM] (inactive),–
